Where “and” joins values, the source holds several entries; their conditions need not be identical. Equal values may be shown once. Inconclusive results are not listed. Some compounds were tested as several samples or in several runs, with calls that do not always agree. Calls of active or inactive are those of the source. The calls were made as follows: active = hit-call score of the fitted dose curve at least 0.9, where 1 is the maximum; inconclusive = response in the unintended direction; inactive = score below 0.9.

A short description of assay [1]: ACEA_AR_agonist_AUC_viability: ACEA Biosciences xCELLigence Real-Time Cell Analysis on Androgen Receptor Agonism for Viability (AID 2283775).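 As to AC50: viability read 80 hours after compound addition.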 The procedure, abridged:
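Viability endpoint from xCELLigence impedance in 22Rv1 prostate cells at 80 h. Eight-point series, 100 uM maximum final.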

Assay [2] is described as follows: ACEA_AR_antagonist_AUC_viability: ACEA Biosciences xCELLigence Real-Time Cell Analysis on Androgen Receptor Antagonism for Viability (AID 2283776).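 Also: 22Rv1 human prostate cancer cells growing on impedance electrode plates; hits lower the growth signal relative to DMSO meaning cytotoxicity.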 The procedure, abridged: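 Impedance read-out (RT-CES): area under growth curve at 80 h post-dose, loss of signal scored vs DMSO baseline. 22Rv1 cells; 8-pt 1:4 series, top 100 uM final, ≤0.5% DMSO; biological duplicate.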

Assay [3] is described as follows: ACEA_ER_AUC_viability: ACEA Biosciences xCELLigence Real-Time Cell Analysis on Estrogen Receptor Agonism for Viability (AID 2283782).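 Also: hit means loss of impedance signal meaning reduced cell growth or viability.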 The procedure, abridged:
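Read-out: real-time electrical impedance (RT-CES) area under curve, loss of signal taken as reduced viability, normalized to DMSO baseline. T-47D cells, charcoal-stripped serum medium, compounds up to 100 uM final, continuous exposure, 80 h.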

In assay [4] the target is AR (gene 367) (UniProt P10275). Briefly: ACEA_AR_agonist_80hr: ACEA Biosciences xCELLigence Real-Time Cell Analysis on Androgen Receptor Agonism for Proliferation (AID 2283783).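 Also: hits increase impedance growth signal above DMSO baseline.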 The procedure, abridged:
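Impedance (RT-CES) growth signal at 80 h post-dose; 22Rv1 cells, 8-pt 1:4 series, top 100 uM final, DMSO ≤0.5%; duplicate plates; gain-of-signal fit relative to DMSO baseline.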

The target of assay [5] is AR (gene 367) (UniProt P10275). Briefly: ACEA_AR_antagonist_80hr: ACEA Biosciences xCELLigence Real-Time Cell Analysis on Androgen Receptor Antagonism for Proliferation (AID 2283787).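 Also: 22Rv1 human prostate cancer cells with growth followed by electrical impedance; hits lower the impedance growth signal relative to DMSO.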 The method in brief:
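Measures real-time proliferation of 22Rv1 prostate cancer cells by electrode impedance at 80 hours after dosing. Test articles ran at eight concentrations (1:4 steps, top 100 uM final) in biological duplicate.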

Assay [6] is described as follows: STM_H9_NormalizedViability: Cytotoxicity Assessment at 120 hours in the Stemina devTOX quickPredict H9 human embryonic stem cell (hESC)-based Assay (AID 2283784). The method in brief: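 CellTiter-Fluor RFU, background-subtracted, expressed relative to 0.1% DMSO neutral control by plate. Pluripotent H9 cells; treatment with daily re-dosing. Plates carried 1uM methotrexate (positive) and 5 nM methotrexate (negative) references.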

Chain of AR (gene 367) (P10275 whole entry, looked up): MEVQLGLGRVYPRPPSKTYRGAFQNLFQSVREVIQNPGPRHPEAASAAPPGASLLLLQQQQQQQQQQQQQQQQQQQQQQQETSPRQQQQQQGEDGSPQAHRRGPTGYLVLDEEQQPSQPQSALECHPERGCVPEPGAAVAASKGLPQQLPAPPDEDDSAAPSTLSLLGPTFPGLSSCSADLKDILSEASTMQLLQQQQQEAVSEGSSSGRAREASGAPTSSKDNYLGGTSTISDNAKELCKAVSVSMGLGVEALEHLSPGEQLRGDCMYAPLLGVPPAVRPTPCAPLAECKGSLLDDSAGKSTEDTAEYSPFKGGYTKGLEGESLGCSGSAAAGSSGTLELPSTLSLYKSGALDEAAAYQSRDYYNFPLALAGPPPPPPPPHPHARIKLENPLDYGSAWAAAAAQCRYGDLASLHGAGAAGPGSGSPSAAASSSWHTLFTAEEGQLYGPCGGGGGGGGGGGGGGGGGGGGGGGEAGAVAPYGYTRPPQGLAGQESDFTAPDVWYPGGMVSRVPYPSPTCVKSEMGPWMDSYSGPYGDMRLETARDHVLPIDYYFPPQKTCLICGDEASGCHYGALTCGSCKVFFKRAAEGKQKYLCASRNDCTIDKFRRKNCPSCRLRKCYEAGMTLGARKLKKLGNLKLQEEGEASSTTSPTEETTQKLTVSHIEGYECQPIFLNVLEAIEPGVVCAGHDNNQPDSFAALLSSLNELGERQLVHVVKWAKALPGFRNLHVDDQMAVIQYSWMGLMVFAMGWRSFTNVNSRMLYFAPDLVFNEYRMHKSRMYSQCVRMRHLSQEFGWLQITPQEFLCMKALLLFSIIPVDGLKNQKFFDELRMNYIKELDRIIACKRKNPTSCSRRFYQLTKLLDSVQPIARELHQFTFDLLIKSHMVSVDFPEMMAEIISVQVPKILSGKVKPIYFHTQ

As to `Cc1ccccc1CO[C@@H]1C[C@@]2(C(C)C)CC[C@]1(C)O2`, the AC50 was 76.7 µM (active) in assay [1], 63.6 µM (active) in assay [2], 74.9 µM (active) in assay [3] and 76.6 µM (active) with AR (gene 367) [5]. The result with AR (gene 367) [4] was inactive.
Consider `NS(=O)(=O)C(F)(F)C(F)(F)C(F)(F)C(F)(F)C(F)(F)C(F)(F)C(F)(F)C(F)(F)F`, for which the AC50 in assay [2] was 59.4 µM (active); in assay [3] it was 77.8 µM (active) and 132 µM (active); with AR (gene 367) [5], 66.1 µM (active).
Consider `O=C(O)C(F)(F)C(F)(F)C(F)(F)C(F)(F)C(F)(F)C(F)(F)C(F)(F)C(F)(F)F`, for which the AC50 in assay [1] is 74.2 µM (active); in assay [2], 72 µM (active); in assay [3] it was 122 µM (active). In addition, the compound was called inactive in assay [3].
As to `Cc1ccccc1[N+](=O)[O-]`, in assay [3], the result was inactive.
Turning to `Nn1cnnc1`, the call in assay [2] was inactive.
Regarding `Nc1ccc(-c2ccc(N)cc2)cc1`, the outcome in assay [2] and in assay [3] was inactive.
Regarding `O=NN(c1ccccc1)c1ccccc1`, the outcome in assay [1], in assay [2] and in assay [6] was inactive.
With `c1cc2ccc3cccc4ccc(c1)c2c34`, the compound was called inactive in assay [1] and in assay [3]. For the same compound, the AC50 in assay [2] is 21.4 µM (active); in the assay with AR (gene 367) [5], 25.5 µM (active).
As to `ClC1=C(Cl)[C@]2(Cl)[C@@H]3[C@H]4C[C@H]([C@@H]5O[C@H]45)[C@@H]3[C@@]1(Cl)C2(Cl)Cl`, the AC50 in assay [1] is 24.1 µM (active); in assay [2], 22.5 µM (active); in assay [6], 88.1 µM (active). Further, the outcome in assay [3] was inactive.
As for `COS(=O)(=O)OC`, the compound was classed as inactive in assay [1], in assay [2] and in assay [6].
For `CO/C=C(/C(=O)OC)c1ccccc1COc1cccc(C(F)(F)F)n1`, the AC50 in assay [1] and in assay [2] was 50 µM (active) in each case. In assay [6], the outcome was inactive.
As to `Oc1c(Cl)c(Cl)c(Cl)c(Cl)c1Cl`, the AC50 in assay [1] is 15.2 µM (active); in assay [2] it was 29.5 µM (active); in assay [3] it was 77.9 µM (active). Moreover, in assay [3], the result was inactive.
For the compound `O=C(N[C@H]1CN2CCC1CC2)c1cc2ccoc2cn1`, the call (in assay [1]; in assay [2]; with AR (gene 367) [4]) was inactive. Besides, in the assay with AR (gene 367) [5], the AC50 was 33.1 µM (active).
In the case of `CCOCCOC(C)=O`, the result in assay [1], in assay [2] and in assay [6] was inactive.
On to `CCC(C)c1cc([N+](=O)[O-])cc([N+](=O)[O-])c1O` (configuration not stated), for which the AC50 in assay [1] was 12.7 µM (active); in assay [2] it was 12 µM (active). Moreover, the result in assay [6] was inactive.
As for `Cc1cc(O)ccc1Cl`, the outcome in assay [1], in assay [2] and in assay [6] was inactive.
`CCC(=O)O[C@H]1CC[C@H]2[C@@H]3CCC4=CC(=O)CC[C@]4(C)[C@H]3CC[C@]12C`: the AC50 in assay [3] is 92.4 µM (active) and 88.5 µM (active); with AR (gene 367) [4], 0.207 nM (active) and 0.285 nM (active) and 0.61 nM (active); in assay [6], 28.6 µM (active).
Consider `CCOC(=O)C(O)(c1ccc(Cl)cc1)c1ccc(Cl)cc1`, for which the AC50 in assay [1] is 79.6 µM (active); in assay [2] it was 19.6 µM (active); in assay [3] it was 81.3 µM (active); with AR (gene 367) [5] it was 19.2 µM (active). Also, the call with AR (gene 367) [4] was inactive.
For the compound `CCCCCCCCOC(=O)c1ccccc1C(=O)OCCCCCCCC`, the compound was called inactive (in assay [1]; in assay [2]; with AR (gene 367) [4]). Further, the AC50 in the assay with AR (gene 367) [5] is 50 µM (active).

In general, AC50 refers to the midpoint of the concentration-response curve, whichever way the signal moves.
